From PubChem BioAssay
A selection: hits, their analogues and other compounds. The true share with any hit is near 19%.
Lassa entry inh: blocks Lassa virus binding to or entry into cells | Lassa virus pseudotype entry inhibition, cell reporter | Potency, µM (series often up to 37.9 µM), for the others: top-dose activity change, negative = inhibition, hits mostly inhibitors | hit rate 1.2% among 300,000 | AID 540256; calls by dose curve; tested in HEK293 cells; also: potency is read from the fitted curve at half-maximal effect; % is scaled to controls: 0 for no effect and ±100 for the full control effect; nearly all actives have a fitted effect of over 50% in size
CHX counter: counter-screen for Shiga toxin inhibitors: cycloheximide protein synthesis inhibition; cell reporter, cycloheximide protein synthesis inhibition counterscreen; max response, %; hit rate 12% among 300,000; AID 2314; in the data active = max response mostly above about 13%, no sharp cut-off; inactive = mostly below about 14%; also: read at 38.3 µM for the half of the compounds with a filed dose; 0% is about no effect
MARV entry inh: Marburg virus entry inhibition; Marburg virus pseudotyped entry inhibition, cell reporter; hit rate 1.8% among 300,000; AID 540276; Potency, µM (top dose mostly 37.8 µM), for the others: top-dose activity change, negative = inhibition, most hits filed as inhibitors; calls by dose curve; tested in HEK293 cells; also: potency is read from the fitted curve at half-maximal effect; % is scaled to controls: 0 for no effect and ±100 for the full control effect
Shiga inhibitor: blocks Shiga toxin action in Vero cells; Vero cells, Shiga toxin protein synthesis inhibition reporter; inhibition, % at 38.7 µM; hit rate 9.2% among 290,000; in the data active = inhibition mostly above about 28%, no sharp cut-off; inactive = mostly below about 43%; also: 0% is about no effect
Pf growth 96h: P. falciparum growth inhibition at 96 hours; P. falciparum luciferase reporter growth, 96 h; Potency, µM (series often up to 28.7 µM), inactives show at the top dose activity change, negative = inhibition, hits mostly inhibitors; hit rate 6.9% among 320,000; AID 504834; also: potency is read from the fitted curve at half-maximal effect; % is scaled to controls: 0 for no effect and ±100 for the full control effect
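Delayed-death screen, second-generation endpoint: infected erythrocytes, 2% hematocrit, 0.05% parasitemia final; 96 hours at 37 C, 5% CO2; luciferase detection reagent; luminescence decrease equals reduced growth.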
Pf growth 48h: inhibits P. falciparum growth in the first generation, 48 h | hit rate 5.9% among 310,000 | Potency, µM (doses to about 28.7 µM), for inactives: top-dose activity change, negative = inhibition, actives largely listed as inhibitors | P. falciparum luciferase growth in erythrocytes, 48 h; also: potency is read from the fitted curve at half-maximal effect; % is scaled to controls: 0 for no effect and ±100 for the full control effect
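Compounds are pin-transferred into medium, infected erythrocytes (2% hematocrit, 0.1% parasitemia final) are added, and plates sit one parasite generation at 37 C in 5% CO2. Detection reagent is then added and luminescence measured.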
An asterisk follows results filed as active; i = inactive; ? = inconclusive; . = no result shown; [ ] = dose if it differs, or a comment. Unless noted, calls follow the shape of the dose curve; as a rule, active = well fitted inhibition curve with a large enough effect; inconclusive = small, poorly fitted or top-dose-only effect, or another doubt; inactive = no such curve, though single readings can be large or run the other way.

SMILES	Lassa entry inh	CHX counter	MARV entry inh	Shiga inhibitor	Pf growth 96h	Pf growth 48h
CCCC(=O)c1cc(-c2nc3ccccc3n2C)n(C)c1	2.2%	7.0	10.1%[46.1 µM]	-2.6	.	-9.0%
O=C(NN1C(=O)C2C(C1=O)C1C=CC2C12CC2)c1ccncc1 (stereo not drawn)	-5.8%	-1.4	-35.7%[46.1 µM]	11.2	-19.1%	-10.6%
O=c1[nH]c2ccccc2cc1-c1noc(-c2cccnc2)n1	8.0%	2.2	3.8%	37.8	-0.3%	-27.0%
Cc1c(OC(C)C(=O)NCc2ccncc2)ccc2c3c(c(=O)oc12)CCCC3 (stereo not drawn)	?	-0.7	?	-3.0	9.28µM*	?
CCOC(=O)NC(=O)COC(=O)CNC(=O)c1ccc(OCC)c(OCC)c1	22.4%	4.4	-4.1%[46.1 µM]	-11.8	0.0%	12.2%
O=C(C1=C[C@H](c2ccc(Br)cc2)C[C@H](OCc2ccc(CO)cc2)O1)N1CCN(Cc2ccc3c(c2)OCO3)CC1	.	-3.5	.	-3.5	7.38µM*	?
CC(=O)Nc1cccc2c1OCCO2	10.9%	-0.2	-4.2%	10.4	20.7%	31.3%
c1ccc(-c2cc(-c3nnc4n3N=C(c3ccc5ccccc5c3)CS4)[nH]n2)cc1	-67.3%[14.3 µM]	2.7	?	17.0	?	11.7µM*
Cc1ccn2cc(CNC(=O)c3cccs3)nc2c1	.	-2.7	.	-9.0	13.8%	6.6%
CCOc1ccc(CCNC(=O)c2ccc3c(c2)NC(=O)C2CCCN32)cc1OCC (stereo not drawn)	.	0.3	.	-3.8	9.28µM*	5.22µM*
O=c1c2cccc3c(N4CCOCC4)ccc(c32)c2nc3ccccc3n12	.	29.2*	-2.2%	73.0*	83.0%	30.8%
CCc1c(C)nc(SCC(=O)N2CCc3ccccc32)[nH]c1=O	.	0.4	.	-22.9	-13.4%	18.3%
CC(=O)Nc1nc2ccccc2n1CCN1CCOCC1	6.8%	-2.6	-2.1%	9.4	15.9%	11.0%
CCCCn1nnc(NC(=O)c2ccc(-c3cccc(Cl)c3)o2)n1	27.5%[14.3 µM]	32.5*	8.9%	67.9*	60.2%	-10.0%
CCOc1ccccc1N(CC)C(=O)c1ccc2c(=O)n3c(nc2c1)CCCCC3	-8.1%[46.1 µM]	-4.0	8.91µM*	-5.7	11.7µM*	?
COc1ccc(-c2csc(-c3[nH]cnc3N)n2)cc1	-7.6%	28.3*	?	86.2*	?	-25.9%
COc1ccc(-n2c(COc3ccccc3)n[nH]c2=S)cc1	.	1.8	.	.	?	-16.6%
CN(C)c1ccc(-c2c(-c3ccc4c(c3)OCO4)noc2-c2ccsc2)cn1	.	28.1*	.	40.1*	-12.3%	?
O=C(C1=C[C@H](c2ccc3c(c2)OCO3)C[C@H](OCc2ccc(CO)cc2)O1)N1CCN(Cc2ccc3c(c2)OCO3)CC1	.	-4.2	.	-16.4	13.1µM*	4.15µM*
COc1ccccc1CNC(=O)c1n[nH]c2ccccc12	14.0%	28.8*	0.1%[46.1 µM]	45.7*	51.7%	-2.5%
O=C(Oc1c(Cl)cc(Cl)c2cccnc12)c1cccs1	?	-2.0	?	19.9	-31.7%	?
O=C(Nc1cccc2nsnc12)c1ccc2c(c1)OCCO2	?	30.3*	-0.2%	108.1*	14.8%	156.0%
CN1CCC(C2(O)c3ccccc3CCc3ccccc32)CC1	-2.0%	34.5*	18.4µM*	58.3*	-9.5%	40.3%
Cc1cccn2cc(-c3cc4ccccc4oc3=O)nc12	-29.9%	53.4*	-24.3%[46.1 µM]	110.5*	?	263.8%
Nc1c(C(=O)c2ccccc2)sc2nsc(SCCN3CCCC3)c12	6.31µM*	40.3*	?	104.0*	?	?
SMILES	Lassa entry inh	CHX counter	MARV entry inh	Shiga inhibitor	Pf growth 96h	Pf growth 48h
Cc1cc(NC(=O)Nc2ccc(Cl)cc2)n(C)n1	.	14.5	.	15.0	-15.1%	9.7%
Cc1cccc(C(=O)NNC(=O)c2cccc(C)c2)c1	21.4%	8.3	-1.4%	3.0	9.2%	7.5%
Cc1cccc(NC(=O)Nc2ccc(C)cc2Br)c1	3.1%	31.6*	5.5%	60.6*	-23.8%	102.6%
Cc1ccc2cc(CCNC(=O)c3ccc(S(=O)(=O)N4CCOCC4)cc3)c(=O)[nH]c2c1C	-0.1%	-2.2	-11.9%	-5.2	11.7µM*	?
CCOC(=O)c1sc2nc(N3CCCC3)c3c(c2c1N)CC(C)(C)OC3	11.1%	10.8	17.0%	7.4	.	.
CCNC(=S)Nc1cc(C(=O)N2CCCC2)ccc1N1CCCC1	-5.1%[46.1 µM]	-6.3	-13.1%[46.1 µM]	-12.9	-19.0%	4.5%
O=C1C(Cl)=C(NCC2CCCO2)C(=O)N1CCc1ccccc1 (stereo not drawn)	-4.9%	57.5*	-13.4%	55.8*	1.4%	106.9%
COc1ccc(/C=C2\N=C3CCCCCN3C2=O)cc1OC	?	17.1	14.4%	20.7	0.0%	12.4%
CCOC(=O)N1CCN(C(=O)CSc2ccc(C(=O)OC)cc2[N+](=O)[O-])CC1	.	-2.2	.	-16.8	4.65µM*	-19.1%
O=C(Nc1ccc2nc(-c3cccnc3)[nH]c2c1)c1ccco1	-5.5%	11.0	-17.4%	7.4	?	-0.4%
CN(C)/C=C/C(=O)c1cnc(-c2ccccc2)s1	?	52.3*	?	103.7*	205.8%	196.8%
CN(Cc1ccccc1)C(=O)c1oc(=O)c2ccccc2c1-c1ccccc1	2.0%	-5.7	0.1%	-1.6	-29.1%	-17.9%
CC1(C(=O)N(CC(=O)NC2CCCC2)Cc2ccc(Cl)cc2)CC(=O)N=C2C=CC=CN21 (stereo not drawn)	.	-4.4	25.3%[46.1 µM]	-5.6	40.5%	15.4%
Cc1[nH]c2ccccc2c1C(=O)C(=O)N1c2ccccc2CC1C (stereo not drawn)	-19.6%	-2.1	?	-7.4	11.7µM*	6.57µM*
COc1ccc(-c2c(C(C)=O)c(C)nc3sc4c(=N)n(N)cnc4c23)cc1	?	-3.6	-15.5%	-2.9	?	?
Cc1cc(=O)oc2cc3oc(=O)cc(C)c3cc12	.	1.4	.	.	4.65µM*	3.0%
O=C(Nc1cccnc1)c1sc(Nc2ccccc2)nc1-c1ccccc1	-15.9%	-1.3	-27.8%	-18.2	-4.7%	11.0%
CC(C)c1oc(=O)cc2c1[C@@H](O)[C@H]1OC(=O)[C@@]3(C)C[C@@H](O)[C@@H](O)[C@@]2(C)C13 (stereo partly drawn)	6.51µM*	-6.5	3.26µM*	-21.6	1.04µM*	1.47µM*
O=C(c1n[nH]c2ccccc12)N1CCN(S(=O)(=O)c2ccc(Cl)cc2)CC1	.	.	.	.	?	2.08µM*
CCOC(=O)Cc1csc(NC(=O)c2cccc(OC)c2)n1	9.7%	11.9*	3.6%	20.1	12.8%	10.0%
CNC(=O)NC(=O)C(C)OC(=O)c1oc2ccccc2c1CSc1ccc(Cl)cc1 (stereo not drawn)	-1.8%	0.5	?	41.1	?	?
CC1=C(C(N)=O)C(c2cccs2)n2ncnc2N1 (stereo not drawn)	?	-3.3	?	-2.3	73.1%	?
C[C@@](Cc1ccc(O)c(O)c1)(NN)C(=O)O	8.5%	-0.5	?	-12.1	-19.4%	3.2%
